In the library only some 5.9% were active in any assay of this set; here they are far more common.
HepG2 tox: counter-screen for TGF-b inhibitors: cytotoxicity in HepG2 cells; HepG2 CAGA-GFP viability, ATP luminescence, 18 h; Potency, µM (series often up to 46.1 µM), for inactives: at the top dose activity change, negative = cytotoxicity, usual class: cytotoxic; actives 0.76% (n = 410,000); note: potency is the fitted concentration of half-maximal effect
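HepG2 CAGA-GFP cells (1000/well, DMEM with 1% FBS) received compound, then TGF-beta at 500 pg/mL final, and were incubated 18 hours at 37 degrees C. Viability was read by CellTiter-Glo luminescence. Media-only wells were set as complete cell-killing and DMSO as no toxicity.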
TGFb SMAD3 inh: inhibitors of TGF-b signaling; HepG2 CAGA-GFP TGF-b/SMAD3 reporter, GFP fluorescence, 18 h; TGF-beta stimulated, 500 pg/mL final; Potency, µM (series often up to 46.1 µM), for inactives: top-dose activity, negative = inhibition, usual class: inhibitors; actives 1.2% (n = 410,000); AID 588855; note: potency is the fitted concentration of half-maximal effect; % is set by controls: 0 for no effect and ±100 for the full control effect; nearly all actives have a fitted effect of over 65% in size
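Inhibition of TGF-beta-driven CAGA-GFP reporter expression in HEPG2 cells is measured by cellular GFP fluorescence after 18 h stimulation with 500 pg/mL recombinant TGF-beta in 1% FBS medium at 37 degrees C.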
KB-V1 cytotox: KB-V1 MDR subline cytotoxicity; actives 3.4% (n = 400,000); KB-V1 MDR cells viability, CellTiter-Glo, 72 h; Potency, µM (highest dose often 46.1 µM), usual class: cytotoxic; note: potency is the fitted concentration of half-maximal effect; % is set by controls: 0 for no effect and ±100 for the full control effect; nearly all actives have a fitted effect of over 60% in size
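Cytotoxicity via CellTiter-Glo luminescence after 72 h compound exposure at 37 degrees C. Cells: drug-selected KB-V1 line, DMEM phenol-red free plus 10% FBS. Compounds tested at multiple concentrations; normalized data fitted to concentration-effect curves.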
S2 tox: cell viability loss in ATXN counter-screen. AID 651635. Potency, µM (doses to about 56.7 µM), most hits filed as cytotoxic. S2 cells (HEK-293 line with an ATXN2-luciferase reporter) viability, CellTiter-Fluor protease fluorescence, 24 h. actives 0.49% (n = 400,000); note: potency is the fitted concentration of half-maximal effect; nearly all actives have a fitted effect of over 40% in size
ATXN2 expr inh: ATXN2 expression inhibition | actives 0.72% (n = 360,000) | Potency, µM (highest dose often 57 µM), for inactives: at the highest dose activity change, negative = inhibition, actives largely listed as inhibitors | AID 1745845 | HEK-293 ATXN2-luciferase reporter, luminescence, 24 h; note: potency is the fitted concentration of half-maximal effect; % is set by controls: 0 for no effect and ±100 for the full control effect; nearly all actives have a fitted effect of over 55% in size
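qHTS (up to 57 uM final) was run with 24 h compound exposure of reporter cells at 37 °C. Each well was multiplexed: SteadyGlo luminescence measured ATXN2-luciferase expression after a fluorogenic Gly-Phe-AFC viability readout (25 uM final).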
KB-3-1 tox: kills parental KB-3-1 adenocarcinoma cells | KB-3-1 viability, CellTiter-Glo ATP luminescence, 72 h | actives 1.4% (n = 400,000) | Potency, µM (series often up to 46.1 µM), usual class: cytotoxic; note: potency is the fitted concentration of half-maximal effect; % is set by controls: 0 for no effect and ±100 for the full control effect; nearly all actives have a fitted effect of over 60% in size
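Luminescent ATP read-out (CellTiter-Glo) measures survival of drug-naive KB-3-1 cells after 72 h compound exposure at 37 °C. Titration series was screened from lowest to highest concentration, with DMSO vehicle plates as background controls.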
SKNSH spheroid: reduced viability of SK-N-SH 3D spheroids, orthogonal test | shares compounds with ATXN2 expr inh | SK-N-SH 3D spheroid viability, PI/Hoechst imaging, 72 h | Potency, µM (doses to about 30.7 µM), usual class: inhibitors | actives 70% (n = 65) | AID 1347135
SJ-GBM2 3D tox: SJ-GBM2 spheroid viability loss, orthogonal 3D screen | actives 80% (n = 65) | SJ-GBM2 3D spheroid viability, PI/Hoechst imaging, 72 h | shares compounds with ATXN2 expr inh | AID 1347136 | Potency, µM (series often up to 30.7 µM), most hits filed as inhibitors
Daoy spheroid: reduced viability of Daoy 3D spheroids, orthogonal test; shares compounds with ATXN2 expr inh; Daoy 3D spheroid viability, PI/Hoechst imaging, 72 h; Potency, µM (highest dose often 30.7 µM), actives largely listed as inhibitors; actives 50% (n = 65); AID 1347137
TC32 3D casp: activates caspase in TC32 3D spheroids; shares compounds with ATXN2 expr inh; TC32 3D spheroids, caspase-3/7 fluorescence imaging, 24 h; Potency, µM (series often up to 30.7 µM), hits mostly inhibitors; actives 30% (n = 65); AID 1347138
TC32 3D tox: reduced viability of TC32 3D spheroids, orthogonal test; Potency, µM (highest dose often 30.7 µM), actives largely listed as inhibitors; TC32 3D spheroid viability, PI/Hoechst imaging, 72 h; shares compounds with ATXN2 expr inh; actives 60% (n = 65)
MG63 spheroid: MG-63 (6-TG R) 3D spheroid viability loss; AID 1347140; Potency, µM (top dose mostly 30.7 µM), most hits filed as inhibitors; actives 50% (n = 65); shares compounds with ATXN2 expr inh; MG-63 (6-TG R) 3D spheroid viability, PI/Hoechst imaging, 72 h
RD spheroid: reduced viability of RD 3D spheroids, orthogonal test. shares compounds with ATXN2 expr inh. Potency, µM (doses to about 30.7 µM), usual class: inhibitors. RD rhabdomyosarcoma 3D spheroid viability, PI/Hoechst imaging, 72 h. actives 50% (n = 65). AID 1347141
Numbers without * were called inactive; i = inactive; ? = inconclusive; . = no result shown. Calls come from the whole dose curve; as a rule, active = well fitted curve in the direction sought with a large enough effect; inconclusive = small, poorly fitted or top-dose-only effect, or another doubt; inactive = no such curve, though single readings can be large; an effect the other way counts as inactive or inconclusive.

SMILES	HepG2 tox	TGFb SMAD3 inh	KB-V1 cytotox	S2 tox	ATXN2 expr inh	KB-3-1 tox	SKNSH spheroid	SJ-GBM2 3D tox	Daoy spheroid	TC32 3D casp	TC32 3D tox	MG63 spheroid	RD spheroid
Cc1nc2c(OCc3ccc(F)cc3)cccn2c1N(C)C(=O)CCC1CCCC1	-10.7%	-3.2%	i	?	?	i	.	.	.	.	.	.	.
COC1=C2C[C@@H](C)C[C@H](OC)[C@@H](O)[C@@H](C)C=C(C)[C@H](OC(N)=O)[C@@H](OC)C=CC=C(C)C(=O)NC(=CC1=O)C2=O	.	.	.	.	0.769µM*	.	1.62µM*	1.62µM*	6.44µM*	?	1.14µM*	i	0.722µM*
Nc1ccn([C@@H]2O[C@H](CO)[C@H](O)C2(F)F)c(=O)n1	.	.	.	.	0.217µM*	.	?	0.144µM*	?	i	0.323µM*	0.574µM*	?
CCCCc1nc2cc(C=CC(=O)NO)ccc2n1CCN(CC)CC	.	.	.	.	113.4%	.	0.511µM*	0.909µM*	1.62µM*	?	1.44µM*	6.44µM*	1.62µM*
Cc1c2oc3c(C)ccc(C(=O)N[C@@H]4C(=O)N[C@H](C(C)C)C(=O)N5CCC[C@H]5C(=O)N(C)CC(=O)N(C)[C@@H](C(C)C)C(=O)O[C@@H]4C)c3nc-2c(C(=O)N[C@@H]2C(=O)N[C@H](C(C)C)C(=O)N3CCC[C@H]3C(=O)N(C)CC(=O)N(C)[C@@H](C(C)C)C(=O)O[C@@H]2C)c(N)c1=O	.	.	.	?	1µM*	.	0.0029µM*	0.0181µM*	0.0256µM*	?	0.0323µM*	0.0288µM*	0.0204µM*
CCn1c(-c2ccccc2F)nc2cc(NC(C)=O)cc(C(=O)NC(c3ccccn3)C(F)(F)F)c21 (stereo not given)	.	.	.	i	.	.	.	.	.	.	.	.	.
CC(C)(O)Cn1c(NC(=O)c2ccc(-c3cn[nH]c3)s2)nc2cc(CN3CCOCC3)ccc21	.	.	.	.	6.11µM*	.	0.228µM*	0.228µM*	0.644µM*	1.28µM*	1.02µM*	1.44µM*	0.323µM*
COc1ccc(C(=O)CC(=O)c2ccc(C(C)(C)C)cc2)cc1	-8.5%	-2.8%	?	i	?	i	.	.	.	.	.	.	.
NC(=O)C1CCN(c2ncc(-c3cccc(N4CCOCC4)c3)s2)CC1	.	.	i	.	.	i	.	.	.	.	.	.	.
C[C@@]12O[C@@H](C[C@]1(O)CO)n1c3ccccc3c3c4c(c5c6ccccc6n2c5c31)CNC4=O	.	.	.	.	3.06µM*	.	1.44µM*	0.144µM*	1.14µM*	2.56µM*	5.11µM*	12.8µM*	8.1µM*

Screening data deposited in PubChem by National Center for Advancing Translational Sciences (NCATS).
